Experimental data: the supplement of paper PMC7411054
Where a name gives a salt, the structure may show the parent alone.

Assays:
Conditions in all cases: treatment time: 24 h
[1] = test system: A549-GM130-SQSTM1; experiment: lowest phenotypically active concentration; higher = less potent
Summary of the method: (§1)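 Each of fifteen gene-edited A549, HepG2 and WPMY1 reporter lines, marked with BFP for segmentation and GFP and RFP/FusionRed, was treated in four wells at 0.3, 1, 3 or 9 µM for 24 h prior to live imaging. Normalisation of per-well live-cell features used solvent control wells. Deviation needed ≥3 of 4 wells beyond the 95th percentile of control Euclidean distances, and reproducibility needed a median replicate Pearson correlation above the 95th percentile of non-replicates. Both were required for phenotypic activity.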

[2] = test system: HepG2-GM130-SQSTM1; experiment: as above
Summary of the method: as §1

[3] = test system: HepG2-TUBA1B-RELA; experiment: as above
Summary of the method: as §1

[4] = test system: WPMY1-GM130-SQSTM1; experiment: as above
Summary of the method: as §1

[5] = test system: WPMY1-TP53BP1-CLTA; experiment: as above
Summary of the method: as §1

[6] = test system: A549-ACTB-RAB5A; experiment: phenotypically active (imaging signature differs from DMSO and reproducible) at any of 0.3-9 uM (binary (1 = active, 0 = inactive)); higher = active
Summary of the method: as §1

[7] = test system: A549-CANX-COX4; experiment: as above
Summary of the method: as §1

[8] = test system: A549-GM130-SQSTM1; experiment: as above
Summary of the method: as §1

[9] = test system: A549-TP53BP1-CLTA; experiment: as above
Summary of the method: as §1

[10] = test system: A549-TUBA1B-RELA; experiment: as above
Summary of the method: as §1

[11] = test system: HepG2-ACTB-RAB5A; experiment: as above
Summary of the method: as §1

[12] = test system: HepG2-CANX-COX4; experiment: as above
Summary of the method: as §1

[13] = test system: HepG2-GM130-SQSTM1; experiment: as above
Summary of the method: as §1

[14] = test system: HepG2-TP53BP1-CLTA; experiment: as above
Summary of the method: as §1

[15] = test system: HepG2-TUBA1B-RELA; experiment: as above
Summary of the method: as §1

[16] = test system: WPMY1-ACTB-RAB5A; experiment: as above
Summary of the method: as §1

[17] = test system: WPMY1-CANX-COX4; experiment: as above
Summary of the method: as §1

[18] = test system: WPMY1-GM130-SQSTM1; experiment: as above
Summary of the method: as §1

[19] = test system: WPMY1-TP53BP1-CLTA; experiment: as above
Summary of the method: as §1

[20] = test system: WPMY1-TUBA1B-RELA; experiment: as above
Summary of the method: as §1

Row | Compound | lowest phenotypically active concentration [1] [µM] | lowest phenotypically active concentration [2] [µM] | lowest phenotypically active concentration [3] [µM] | lowest phenotypically active concentration [4] [µM] | lowest phenotypically active concentration [5] [µM] | phenotypically active [6] | phenotypically active [7] | phenotypically active [8] | phenotypically active [9] | phenotypically active [10] | phenotypically active [11] | phenotypically active [12] | phenotypically active [13] | phenotypically active [14] | phenotypically active [15] | phenotypically active [16] | phenotypically active [17] | phenotypically active [18] | phenotypically active [19] | phenotypically active [20]
1 | COc1ccc2c(c1)/C(=C/c1c[nH]cn1)C(=O)N2 | 1 | ≤ 0.3 | 1 | 1 | 1 | 1 (active) | 1 (active) | 1 (active) | 1 (active) | 1 (active) | 1 (active) | 1 (active) | 1 (active) | 1 (active) | 1 (active) | 1 (active) | 1 (active) | 1 (active) | 1 (active) | 1 (active)
2 | CN1C[C@H](C(=O)N[C@]2(C)O[C@@]3(O)[C@@H]4CCCN4C(=O)[C@H](Cc4ccccc4)N3C2=O)C[C@@H]2c3cccc4[nH]cc(c34)C[C@H]21.CN1C[C@H](C(=O)N[C@]2(C)O[C@@]3(O)[C@@H]4CCCN4C(=O)[C@H](Cc4ccccc4)N3C2=O)C[C@@H]2c3cccc4[nH]cc(c34)C[C@H]21 [dihydroergotamine] | 9 | 9 | 9 | 9 | 9 | 1 (active) | 0 (inactive) | 1 (active) | 1 (active) | 1 (active) | 1 (active) | 0 (inactive) | 1 (active) | 1 (active) | 1 (active) | 0 (inactive) | 0 (inactive) | 1 (active) | 1 (active) | 0 (inactive)
3 | C[C@@]1(CO)[C@H](O)CC[C@@]2(C)[C@H]1CC[C@H]1C[C@@H]3C[C@@]12CC[C@]3(O)CO [Aphidicolin] | ≤ 0.3 | ≤ 0.3 | ≤ 0.3 | ≤ 0.3 | 1 | 1 (active) | 1 (active) | 1 (active) | 1 (active) | 1 (active) | 1 (active) | 1 (active) | 1 (active) | 1 (active) | 1 (active) | 1 (active) | 1 (active) | 1 (active) | 1 (active) | 1 (active)
4 | CC(C)(N)Cc1ccccc1 [phentermine] |  |  |  | 9 |  | 0 (inactive) | 1 (active) | 0 (inactive) | 1 (active) | 0 (inactive) | 1 (active) | 0 (inactive) | 0 (inactive) | 0 (inactive) | 0 (inactive) | 0 (inactive) | 0 (inactive) | 1 (active) | 0 (inactive) | 0 (inactive)
5 | Cc1c(C(=O)Nc2cccc(C(F)(F)F)c2)cc(-c2ccccc2)n1CCCN1CCOCC1 | 9 |  |  |  |  | 1 (active) | 0 (inactive) | 1 (active) | 0 (inactive) | 0 (inactive) | 0 (inactive) | 0 (inactive) | 0 (inactive) | 0 (inactive) | 0 (inactive) | 0 (inactive) | 0 (inactive) | 0 (inactive) | 0 (inactive) | 0 (inactive)
6 | O=c1[nH]c2ccccc2n1C1CCN(CCCC(c2ccc(F)cc2)c2ccc(F)cc2)CC1 [pimozide] | 9 | 3 | 3 |  |  | 1 (active) | 0 (inactive) | 1 (active) | 0 (inactive) | 1 (active) | 1 (active) | 0 (inactive) | 1 (active) | 0 (inactive) | 1 (active) | 0 (inactive) | 0 (inactive) | 0 (inactive) | 0 (inactive) | 0 (inactive)
7 | C[C@]12CC[C@H]3[C@@H](CCC4=CC(=O)CC[C@@]43C)[C@@H]1CC[C@@H]2O [testosterone] |  |  |  | 9 |  | 0 (inactive) | 0 (inactive) | 0 (inactive) | 0 (inactive) | 0 (inactive) | 0 (inactive) | 1 (active) | 0 (inactive) | 0 (inactive) | 0 (inactive) | 0 (inactive) | 0 (inactive) | 1 (active) | 0 (inactive) | 0 (inactive)
8 | O=C1NC(=S)N(c2cccc(Br)c2)C(=O)/C1=C/c1ccco1 |  | 9 | 9 | 3 | 9 | 0 (inactive) | 0 (inactive) | 0 (inactive) | 0 (inactive) | 1 (active) | 0 (inactive) | 1 (active) | 1 (active) | 0 (inactive) | 1 (active) | 1 (active) | 1 (active) | 1 (active) | 1 (active) | 1 (active)
9 | O=C1C=C2C=C[C@@H]3C[C@@]2(O1)[C@H]1CCCCN31 [Securinine] |  | 9 |  |  |  | 0 (inactive) | 0 (inactive) | 0 (inactive) | 0 (inactive) | 0 (inactive) | 0 (inactive) | 0 (inactive) | 1 (active) | 0 (inactive) | 0 (inactive) | 0 (inactive) | 0 (inactive) | 0 (inactive) | 0 (inactive) | 1 (active)
10 | CN1[C@@H]2CC[C@H]1C[C@@H](OC(=O)C(CO)c1ccccc1)C2 (some centres not stated) [Atropine sulfate monohydrate] |  |  |  |  |  | 0 (inactive) | 0 (inactive) | 0 (inactive) |  | 0 (inactive) | 0 (inactive) | 0 (inactive) | 0 (inactive) |  | 0 (inactive) | 0 (inactive) | 0 (inactive) | 0 (inactive) |  | 0 (inactive)
11 | C[N+]12CCC(CC1)C(OC(=O)C(O)(c1ccccc1)c1ccccc1)C2 (configuration not stated) [clidinium] |  |  |  |  |  |  | 0 (inactive) |  | 0 (inactive) |  | 0 (inactive) | 0 (inactive) | 0 (inactive) | 0 (inactive) | 0 (inactive) | 0 (inactive) | 0 (inactive) | 0 (inactive) | 0 (inactive) | 0 (inactive)
12 | CN1C(=O)CN=C(c2ccccc2)c2cc(Cl)ccc21 [diazepam] |  |  |  |  |  | 0 (inactive) | 0 (inactive) | 0 (inactive) | 0 (inactive) | 0 (inactive) | 1 (active) | 0 (inactive) | 0 (inactive) | 0 (inactive) | 0 (inactive) | 0 (inactive) | 0 (inactive) | 0 (inactive) | 0 (inactive) | 0 (inactive)
13 | COc1cc2c(cc1O)C[C@H]1c3c(cc(O)c(OC)c3-2)CCN1C [Boldine] | 9 |  |  | 1 |  | 0 (inactive) | 0 (inactive) | 1 (active) | 0 (inactive) | 1 (active) | 1 (active) | 0 (inactive) | 0 (inactive) | 0 (inactive) | 0 (inactive) | 0 (inactive) | 0 (inactive) | 1 (active) | 0 (inactive) | 0 (inactive)
14 | C[C@]1(C(=O)O)CCC[C@]2(C)c3cc(O)ccc3CC[C@@H]12 [Podocarpic acid] |  |  |  |  |  |  | 0 (inactive) |  | 0 (inactive) |  | 0 (inactive) | 0 (inactive) | 0 (inactive) | 0 (inactive) | 0 (inactive) | 0 (inactive) | 0 (inactive) | 0 (inactive) | 0 (inactive) | 0 (inactive)
15 | C[C@H]1CC[C@@H]2N(C1)C[C@H]1[C@@H]3C[C@H]4[C@@H](CC(=O)[C@H]5C[C@@H](O)CC[C@@]54C)[C@@H]3CC[C@H]1[C@]2(C)O [Imperialine] |  |  |  |  |  | 0 (inactive) | 0 (inactive) | 0 (inactive) | 0 (inactive) | 0 (inactive) | 0 (inactive) | 0 (inactive) | 0 (inactive) | 0 (inactive) | 0 (inactive) | 1 (active) | 1 (active) | 0 (inactive) | 0 (inactive) | 0 (inactive)
16 | C/C=C(/C)C(=O)O[C@H]1CC[C@@]2(C)[C@@H]3CC[C@H]4[C@]5(O)C[C@H](O)[C@@]6(O)[C@@H](CN7C[C@@H](C)CC[C@H]7[C@@]6(C)O)[C@]5(O)C[C@@]42O[C@]13O [Veratrine] |  |  | 9 |  |  | 0 (inactive) | 0 (inactive) | 0 (inactive) | 0 (inactive) | 0 (inactive) | 0 (inactive) | 0 (inactive) | 0 (inactive) | 0 (inactive) | 1 (active) | 0 (inactive) | 0 (inactive) | 0 (inactive) | 0 (inactive) | 0 (inactive)
17 | C[C@H]1CCCC=C[C@@H]2C[C@H](O)C[C@H]2[C@H](O)C=CC(=O)O1 [brefeldin-a] |  | ≤ 0.3 | ≤ 0.3 | ≤ 0.3 | ≤ 0.3 |  | 1 (active) |  | 1 (active) |  | 1 (active) | 1 (active) | 1 (active) | 1 (active) | 1 (active) | 1 (active) | 1 (active) | 1 (active) | 1 (active) | 1 (active)
18 | O=C1CCCN1CC#CCN1CCCC1 [Oxotremorine sesquifumarate] |  |  |  |  |  |  | 0 (inactive) |  | 0 (inactive) |  | 0 (inactive) | 0 (inactive) | 0 (inactive) | 0 (inactive) | 0 (inactive) | 0 (inactive) | 0 (inactive) | 0 (inactive) | 0 (inactive) | 0 (inactive)
19 | C[C@H](N)Cc1ccccc1 [dextroamphetamine] | 3 |  |  |  |  | 1 (active) | 0 (inactive) | 1 (active) |  | 1 (active) | 0 (inactive) | 0 (inactive) | 0 (inactive) |  | 0 (inactive) | 0 (inactive) | 0 (inactive) | 0 (inactive) |  | 0 (inactive)
20 | C[C@]12CC[C@H](O)C[C@H]1CC[C@@H]1[C@@H]2CC[C@]2(C)[C@@H](C3=CC(=O)OC3)CC[C@]12O [Digitoxigenin] |  | ≤ 0.3 | ≤ 0.3 | 1 | ≤ 0.3 |  | 1 (active) |  | 1 (active) |  | 1 (active) | 1 (active) | 1 (active) | 1 (active) | 1 (active) | 1 (active) | 1 (active) | 1 (active) | 1 (active) | 1 (active)
21 | O=P1(N(CCCl)CCCl)NCCCO1 (configuration not stated) [cyclophosphamide] |  |  |  |  |  |  | 0 (inactive) |  | 0 (inactive) |  | 0 (inactive) | 0 (inactive) | 0 (inactive) | 0 (inactive) | 0 (inactive) | 0 (inactive) | 0 (inactive) | 0 (inactive) | 0 (inactive) | 0 (inactive)
22 | C=C(C)[C@H]1Cc2c(ccc3c2O[C@@H]2COc4cc(OC)c(OC)cc4[C@@H]2C3=O)O1 [Rotenone] |  | ≤ 0.3 | ≤ 0.3 | 1 | ≤ 0.3 |  | 1 (active) |  | 1 (active) |  | 1 (active) | 1 (active) | 1 (active) | 1 (active) | 1 (active) | 1 (active) | 1 (active) | 1 (active) | 1 (active) | 1 (active)
23 | CCC(=O)O[C@](Cc1ccccc1)(c1ccccc1)[C@H](C)CN(C)C [propoxyphene] |  |  |  |  |  |  | 0 (inactive) |  | 0 (inactive) |  | 0 (inactive) | 0 (inactive) | 0 (inactive) | 0 (inactive) | 0 (inactive) | 0 (inactive) | 0 (inactive) | 0 (inactive) | 0 (inactive) | 0 (inactive)
